# Assay results: the antibiotic and cytotoxicity screens of Wong et al. (2023)
# The whole screen tested about 39,000 compounds, of which about 3,300 (8.5%) were called active. The sample as a whole holds a higher share of actives than the screen did.
# Test system: HepG2
# Test: cytotoxicity call (relative viability < 0.9)
# Details: 10 µM
row,SMILES,cytotoxicity call
1,CCCCCCCCCCCCCCCCOP(=O)([O-])OCC[N+](C)(C)C,inactive
2,C[C@H](CO)N1C[C@H](C)[C@@H](CN(C)C(=O)C2CC2)OCc2cn(nn2)CCCC1=O,inactive
3,C[C@H](CO)N1C[C@H](C)[C@H](CN(C)S(=O)(=O)c2ccc(Cl)cc2)OCCCC[C@H](C)Oc2ccc(NC(=O)Cc3ccccc3)cc2C1=O,inactive
4,C[C@@H]1CN([C@H](C)CO)C(=O)c2cc(NC(=O)C3CCCCC3)ccc2O[C@@H]1CN(C)Cc1ccc(-c2ccccc2)cc1,active
5,C[C@@H]1CN([C@H](C)CO)C(=O)Cc2cc(NC(=O)Nc3ccc(C(F)(F)F)cc3)ccc2O[C@@H]1CN(C)Cc1ccc(Oc2ccccc2)cc1,active
6,C[C@H]1CN([C@@H](C)CO)C(=O)c2cc(NC(=O)Nc3ccccc3)ccc2O[C@@H]1CN(C)C(=O)Nc1cccc2ccccc12,inactive
7,COc1ccc2c3c(n(c2c1)C)[C@@H](CO)N(C[C@]13CCN(CC1)CC1CCOCC1)C(=O)Cc1ccccn1,inactive
8,C[C@H]1CCCCO[C@H](CN(C)C(=O)Nc2ccc(C(F)(F)F)cc2)[C@@H](C)CN([C@@H](C)CO)C(=O)c2cc(NS(=O)(=O)c3cn(C)cn3)ccc2O1,inactive
9,C[C@@H]1O[C@@H](O[C@@H]2CC[C@@]3(C)[C@@H](CC[C@]4(C)[C@@H]3CC=C3[C@@H]5CC(C)(C)CC[C@]5(C(=O)O[C@@H]5O[C@H](CO[C@@H]6O[C@H](CO)[C@@H](O)[C@H](O)[C@H]6O)[C@@H](O)[C@H](O)[C@H]5O)CC[C@]34C)[C@]2(C)CO)[C@H](O)[C@H](O[C@@H]2OC[C@@H](O)[C@H](O)[C@H]2O)[C@H]1O,inactive
10,O=c1c(O)c(O)cc2cccc(O)c(O)c1-2,active
11,C[C@@H]1CN([C@@H](C)CO)C(=O)Cc2cc(NC(=O)Nc3cccc4ccccc34)ccc2O[C@H]1CN(C)C(=O)NC1CCCCC1,inactive
12,O=C(CCCCCCC(=O)Nc1ccccc1O)N/N=C/c1ccc(N(c2ccccc2)c2ccccc2)cc1,active
13,C[C@@H]1CN([C@@H](C)CO)C(=O)c2cc(NC(=O)Cc3ccccc3)ccc2O[C@@H](C)CCCCO[C@@H]1CN(C)C(=O)C1CCCCC1,inactive
14,C[C@@H]1CCCCO[C@@H](CN(C)C(=O)NC2CCCCC2)[C@H](C)CN([C@H](C)CO)C(=O)c2cc(NC(=O)Nc3ccc4c(c3)OCO4)ccc2O1,inactive
15,C[C@H]1CCCCO[C@@H](CN(C)C)[C@@H](C)CN([C@@H](C)CO)C(=O)c2cc(NC(=O)CCCN(C)C)ccc2O1,inactive
16,Cc1ccc(S(=O)(=O)Nc2ccc3c(c2)CC(=O)N([C@@H](C)CO)C[C@@H](C)[C@@H](CN(C)Cc2ccncc2)O3)cc1,inactive
17,Cc1noc(C)c1NC(=O)N(C)C[C@@H]1OCCCC[C@H](C)Oc2ccc(NC(=O)c3ccccc3)cc2C(=O)N([C@@H](C)CO)C[C@H]1C,inactive
18,COc1ccc(S(=O)(=O)N(C)C[C@H]2Oc3c(NC(=O)C4CCOCC4)cccc3C(=O)N([C@@H](C)CO)C[C@@H]2C)cc1,inactive
19,Cc1cc(C(=O)Nc2cccc3c2O[C@@H](CN(C)C(=O)NC2CCCCC2)[C@H](C)CN([C@@H](C)CO)C3=O)n(C)n1,inactive
20,Cc1ccc(S(=O)(=O)Nc2ccc3c(c2)C(=O)N([C@@H](C)CO)C[C@@H](C)[C@@H](CN(C)Cc2ccc(-c4ccccc4)cc2)O3)cc1,active
21,S=C(Nc1ccccc1)Nc1ccc2c(c1)oc1ccccc12,inactive

row,SMILES,cytotoxicity call
1,C=CCNC(=O)[C@H]1[C@@H]2C(=O)O[C@@H](c3ccccc3)[C@@H](c3ccccc3)N2[C@@H](c2ccc(O)cc2)[C@]12C(=O)N(C(=O)OCCOC)c1ccc(C#CC3(O)CCCCCC3)cc12,inactive
2,Cc1ccc(S(=O)(=O)N(C)C[C@@H]2OCCCC[C@@H](C)Oc3ccc(NC(=O)Nc4ccc(F)cc4)cc3C(=O)N([C@H](C)CO)C[C@H]2C)cc1,active
3,C=C1C[C@]23CC[C@@H]4[C@@](C)(CCC[C@@]4(C)C(=O)O)[C@H]2CC[C@H]1C3,active
4,CCC/C=C1\OC(=O)c2ccccc21,inactive
5,C[C@@H]1CN([C@@H](C)CO)C(=O)c2cc(NC(=O)CCN3CCOCC3)ccc2O[C@@H]1CN(C)S(=O)(=O)c1ccc(Cl)cc1,inactive
6,C[C@H]1CN([C@@H](C)CO)C(=O)c2cc(NS(=O)(=O)c3ccccc3)ccc2O[C@@H]1CN(C)Cc1ccc(-c2ccccc2)cc1,inactive
7,COc1ccc(S(=O)(=O)Nc2ccc3c(c2)C(=O)N([C@H](C)CO)C[C@@H](C)[C@H](CN(C)Cc2ccccc2)OCCCC[C@H](C)O3)cc1,inactive
8,C[C@@H]1CN([C@H](C)CO)C(=O)c2cc(NC(=O)Cn3cnnn3)ccc2O[C@@H]1CN(C)C(=O)Nc1ccc(F)cc1,inactive
9,COC(=O)[C@H](Cc1ccc(-n2cc(-c3ccc(C(=O)NO)cc3)nn2)cc1)N1CC2=C[C@H]([C@@H](O)Cc3ccccc3)n3c(=O)n(C)c(=O)n3[C@@H]2[C@@H](C2CC2)O1,inactive
10,CO[C@H]1CN(C)C(=O)c2ccc(NS(=O)(=O)CC(F)(F)F)cc2OC[C@H](C)N(C(=O)NC(C)C)C[C@@H]1C,inactive
11,C[C@@H]1CN([C@H](C)CO)C(=O)c2cc(NC(=O)Nc3cccc4ccccc34)ccc2O[C@H]1CN(C)C(=O)Nc1cccc2ccccc12,inactive
12,Cc1ccc(S(=O)(=O)Nc2ccc3c(c2)C(=O)N([C@H](C)CO)C[C@H](C)[C@@H](CN(C)Cc2ccc4c(c2)OCO4)OCCCC[C@@H](C)O3)cc1,inactive
13,COc1ccc(CN(C)C[C@H]2Oc3ccc(NC(=O)Nc4cccc5ccccc45)cc3CC(=O)N([C@H](C)CO)C[C@H]2C)cc1,active
14,CN1CCN(C(=O)C[C@@H]2CC[C@H]3[C@@H](COc4ccc(NC(=O)C5CCOCC5)cc4C(=O)N3C)O2)CC1,inactive
15,Cc1c(C(=O)Nc2ccc3ccccc3c2)oc2ccccc12,active
16,C[C@@H]1CCCCO[C@@H](CN(C)S(=O)(=O)c2ccccc2)[C@@H](C)CN([C@H](C)CO)C(=O)c2cc(NC(=O)NC3CCCCC3)ccc2O1,inactive
17,Cn1nnnc1SCC(=O)NC(C)(C)C,inactive
18,C[C@H]1CN([C@@H](C)CO)C(=O)c2c(c3ccccc3n2C)-c2ccccc2CO[C@@H]1CN(C)C(=O)Nc1ccccc1C(F)(F)F,inactive
19,C[C@H](CO)N1C[C@H](C)[C@@H](CN(C)Cc2ccc(-c3ccccc3)cc2)Oc2ccc(NC(=O)c3ccncc3)cc2C1=O,inactive
20,C[C@@H]1CN([C@H](C)CO)C(=O)Cc2cc(NS(=O)(=O)c3cccs3)ccc2O[C@@H]1CN(C)S(=O)(=O)c1cccs1,inactive
21,C[C@H]1CN([C@@H](C)CO)C(=O)c2cccc(NS(=O)(=O)c3ccc(Cl)cc3)c2O[C@@H]1CN(C)Cc1ccc(Oc2ccccc2)cc1,active

row,SMILES,cytotoxicity call
1,O=C(NCCCO)c1cc2ccccc2oc1=O,inactive
2,C[C@H]1CN([C@@H](C)CO)S(=O)(=O)c2ccc(C#CCN(C)C)cc2O[C@@H]1CN(C)Cc1ccc(F)cc1,inactive
3,CC(C)(C)c1ccc(-c2nc3ccccc3s2)cc1,inactive
4,C[C@@H]1CN([C@@H](C)CO)C(=O)c2cc(NS(=O)(=O)c3ccccc3)ccc2O[C@H]1CN(C)S(C)(=O)=O,inactive
5,COc1ccc(S(=O)(=O)N(C)C[C@H]2OCCCC[C@H](C)Oc3ccc(NC(=O)Nc4ccc(F)cc4)cc3C(=O)N([C@@H](C)CO)C[C@H]2C)cc1,inactive
6,CCOC(=O)CCn1cc(F)c(=O)[nH]c1=O,inactive
7,C[C@@H]1CN([C@H](C)CO)C(=O)c2cc(NS(=O)(=O)c3cn(C)cn3)ccc2O[C@@H]1CN(C)S(C)(=O)=O,inactive
8,C[C@H]1CCCCO[C@@H](CN(C)Cc2ccccc2)[C@@H](C)CN([C@@H](C)CO)C(=O)c2cc(NC(=O)Nc3ccc(C(F)(F)F)cc3)ccc2O1,active
9,Cn1cnc(=N)c2[nH]cnc21,inactive
10,Cc1cccn2c(=O)c(-c3nn[nH]n3)cnc12,inactive
11,CC(C)NC(=O)Nc1ccc2c(c1)CC(=O)N([C@H](C)CO)C[C@@H](C)[C@H](CN(C)Cc1ccc(-c3ccccc3)cc1)O2,inactive
12,C[C@H](CO)N1C[C@H](C)[C@H](CN(C)C(=O)CCC(F)(F)F)OCCCC[C@H](C)Oc2ccc(NC(=O)Cc3ccccc3)cc2C1=O,inactive
13,Cc1ccc(S(=O)(=O)N(C)C[C@@H]2OCCCC[C@H](C)Oc3ccc(NC(=O)Nc4cccc5ccccc45)cc3C(=O)N([C@H](C)CO)C[C@@H]2C)cc1,inactive
14,Cc1cccnc1[C@@H](NC(=O)C1CCN(Cc2ccc(Oc3ccccc3)cc2)CC1)c1ccc(F)cc1,inactive
15,Cc1cc(O)cc(=O)o1,inactive
16,COc1ccc(CN(C)C[C@H]2OCCCC[C@@H](C)Oc3ccc(NC(=O)Nc4ccccc4)cc3C(=O)N([C@H](C)CO)C[C@H]2C)cc1,active
17,C[C@@H]1CCCCO[C@H](CN(C)S(=O)(=O)c2ccc(Cl)cc2)[C@H](C)CN([C@@H](C)CO)C(=O)c2cc(NS(=O)(=O)c3cccs3)ccc2O1,inactive
18,COc1ccc(NC(=O)Nc2ccc3c(c2)CC(=O)N([C@@H](C)CO)C[C@H](C)[C@@H](CN(C)Cc2ccc(Oc4ccccc4)cc2)O3)cc1,inactive
19,C[C@H](CO)N1C[C@H](C)[C@@H](CN(C)S(=O)(=O)c2cn(C)cn2)OCCCC[C@H](C)Oc2ccc(NS(C)(=O)=O)cc2C1=O,inactive
20,C[C@@H]1CN([C@H](C)CO)C(=O)Cc2cc(NC(=O)Nc3ccccc3)ccc2O[C@@H]1CN(C)S(=O)(=O)c1cn(C)cn1,inactive
